Screens (PubChem)
HEK293 tox – Cytotoxic Profiling in HEK 293 Cell Line of Diverse Libraries Using Quantitative High-Throughput Screening; HEK 293 viability, ATP luminescence (CellTiter-Glo), 48-72 h; Potency, µM (series often up to 115 µM), without a hit: at the top dose activity change, negative = cytotoxicity, actives largely listed as inhibitors; actives 6.6% (n = 94,000); note: % is set by controls: 0 for no effect and ±100 for the full control effect; nearly all actives have a fitted effect of over 60% in size
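Pintool-delivered compounds were incubated with HEK 293 cells (250 cells/well) at 37 degree Celsius for 48 or 72 hr. ATP-dependent luminescence (CellTiter-Glo) then reported remaining viable cells.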
NIH3T3 tox – Cytotoxic Profiling in NIH 3T3 Cell Line of Diverse Libraries Using Quantitative High-Throughput Screening; NIH 3T3 viability, CellTiter-Glo ATP luminescence, 48-72 h; Potency, µM (doses to about 96.7 µM), for inactives: at the top dose activity change, negative = cytotoxicity, actives largely listed as inhibitors; actives 4.3% (n = 94,000); AID 1345082, 2018; note: % is set by controls: 0 for no effect and ±100 for the full control effect; nearly all actives have a fitted effect of over 55% in size
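NIH 3T3 cells at 400 cells/well received 23 nL of compound by pintool and were incubated 48 or 72 h at 37 °C. Viability was read as ATP-coupled CellTiter-Glo luminescence.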
hNpr1 antagonist – Natriuretic polypeptide receptor (hNpr1) antagonism - Primary qHTS | Atrial natriuretic peptide receptor 1 (Homo sapiens), P16066 | HEK293 hNpr1 GloSensor cGMP, ANP-stimulated luminescence | Potency, µM (doses to about 46.3 µM), inactives show at the top dose activity change, negative = inhibition, hits mostly inhibitors | actives 1.6% (n = 76,000) | AID 1347048, 2019; calls by dose curve; note: % is set by controls: 0 for no effect and ±100 for the full control effect; nearly all actives have a fitted effect of over 60% in size
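HEK293 cells stably expressing human Npr1 and cGMP GloSensor pGS-40F, loaded 2 h with 2% GloSensor reagent, given compound 30 min at room temperature. Luminescence read before and 20 min after 0.1 nM hNppA.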
FLuc inh-1 – Firefly luciferase inhibition profiling of diverse chemical library using quantitative high-throughput screening | Luciferin 4-monooxygenase (Photinus pyralis), P08659 | purified P. pyralis luciferase, luminescence, biochemical | AID 1347043, 2019 | Potency, µM (series often up to 115 µM), most hits filed as inhibitors | actives 2.5% (n = 76,000); note: % is set by controls: 0 for no effect and ±100 for the full control effect; nearly all actives have a fitted effect of over 65% in size
Target sequence (P08659 whole entry, looked up): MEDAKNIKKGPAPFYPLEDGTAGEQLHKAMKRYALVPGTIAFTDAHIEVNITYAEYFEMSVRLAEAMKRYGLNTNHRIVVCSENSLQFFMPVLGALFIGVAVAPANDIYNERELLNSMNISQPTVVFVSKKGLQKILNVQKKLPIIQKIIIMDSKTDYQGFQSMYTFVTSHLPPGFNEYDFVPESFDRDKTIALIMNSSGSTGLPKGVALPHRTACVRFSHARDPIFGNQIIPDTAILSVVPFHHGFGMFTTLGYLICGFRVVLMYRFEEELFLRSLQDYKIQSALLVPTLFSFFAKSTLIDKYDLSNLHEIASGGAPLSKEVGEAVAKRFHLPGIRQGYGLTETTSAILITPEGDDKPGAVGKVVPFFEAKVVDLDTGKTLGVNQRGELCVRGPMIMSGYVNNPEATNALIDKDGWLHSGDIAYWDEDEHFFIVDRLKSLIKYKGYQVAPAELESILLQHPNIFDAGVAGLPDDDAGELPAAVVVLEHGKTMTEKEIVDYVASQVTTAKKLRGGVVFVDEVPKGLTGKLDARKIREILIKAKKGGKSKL
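FLuc 10nM, D-luciferin 10uM, ATP 10uM, Mg acetate 10mM, Tris acetate pH 7.5, Tween/BSA; cpd qHTS; enzyme added last; CCD luminescence.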
FLuc SDR -ATP – Firefly luciferase (FLuc-C-HiBiT) SDR gain of signal screen - without ATP; Potency, µM (series often up to 32.7 µM), inactives show at the highest dose activation (signal gain), most hits filed as activators; shares compounds with FLuc inh-1; Purified FLuc-C-HiBiT, Nano-Glo HiBiT luminescence, no ATP; AID 1963318, 2024; actives 7.8% (n = 1,300); note: nearly all actives have a fitted effect of over 55% in size
FLuc SDR ATP – Firefly luciferase (FLuc-C-HiBiT) SDR gain of signal screen - plus ATP; purified FLuc-C-HiBiT + ATP, HiBiT complementation luminescence; Potency, µM (series often up to 32.7 µM), without a hit: top-dose activation (gain of signal), most hits filed as activators; actives 8.7% (n = 1,300); shares compounds with FLuc inh-1; AID 1963319, 2024;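 note: signal reports ligand binding via conformational change of the enzyme rather than luciferase catalysis; % of control where 0% means no effect; nearly all actives have a fitted effect of over 55% in size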
FLuc inh-2 – Firefly luciferase (FLuc-C-HiBiT) enzymatic inhibition screen - Functional assay; Potency, µM (titrated, usually from 32.7 µM), for the others: at the highest dose activity change, negative = inhibition, hits mostly inhibitors; actives 42% (n = 1,300); purified FLuc-C-HiBiT enzyme, luciferin luminescence; shares compounds with FLuc inh-1; AID 1963320, 2024; note: % is set by controls: 0 for no effect and ±100 for the full control effect; nearly all actives have a fitted effect of over 70% in size
An asterisk follows results filed as active; i = inactive; ? = inconclusive; · = not tested or not shown; [ ] = remark or other dose. This is a sample that favours compounds with a hit; in the whole collection about 11% have one here. Unless noted, calls come from the whole dose curve; as a rule, active = well fitted curve in the direction sought with a large enough effect; inconclusive = small, poorly fitted or top-dose-only effect, or another doubt; inactive = no such curve, though single readings can be large; an effect the other way counts as inactive or inconclusive. Potency is the fitted concentration of half-maximal effect.

SMILES	HEK293 tox	NIH3T3 tox	hNpr1 antagonist	FLuc inh-1	FLuc SDR -ATP	FLuc SDR ATP	FLuc inh-2
COc1ccc(OCC(=O)Nc2nc(-c3ccc(Br)cc3)ns2)cc1	·	·	·	·	14%	8%	-14%
O=C1NCCCCCCN(C(=O)Nc2ccc3c(c2)OCCO3)[C@H]2CCCC[C@@H]12	0%	-12%	?	4.5µM*	27%	?	8.8µM*
COc1cccc(-c2cccc(COc3cnc4c(ccn4CC(=O)O)c3)c2)c1F	-12%[172 µM]	?	2%[70.6 µM]	13µM*	18%[49.3 µM]	10%[49.3 µM]	13µM*
O=C(Nc1ccccc1C(=O)O)c1ccccc1	·	·	·	·	18%	10%	?
Cc1cc(C)n(-c2cccc(CN(C)C(=O)c3cn(Cc4ccc(Cl)cc4)nn3)c2)n1	?	?	-25%	i	·	·	·
CNC(=O)[C@@H]1CN(Cc2ccc(F)c(F)c2)C[C@H]1CO	-21%	-5%	0%	i	·	·	·
CCCCc1ncc(CN2CCCC(C(=O)Nc3ccccc3-c3ccc(OC)cc3)C2)[nH]1 (stereo not drawn)	?	?	-15%	i	·	·	·
Cc1ccc(C(=O)Nc2cccc(C(=O)O)c2)cc1S(=O)(=O)N1CCCC1	·	·	·	·	?	0.078µM*	0.088µM*
CN1CCCC2(C1)CN(Cc1cccnc1)c1ccc(C(=O)NCc3cccs3)cc12 (stereo not drawn)	?	?	6%[70.6 µM]	i	·	·	·
CN1c2cc(C(=O)Nc3ccccc3)ccc2C(=O)N2CCCCC21 (stereo not drawn)	?	-19%	-20%	7.1µM*	17%	16%	?
CCCCc1nn(CC(=O)N2CCCC2c2nc(C3CC3)no2)c(=O)n1CC (stereo not drawn)	0%	4%	4%	i	·	·	·
COc1ccc(-c2nc3ccc(NS(C)(=O)=O)cc3o2)cc1	·	·	·	·	19%	15%	?
COCC(=O)N1CCc2nc(C)nc(-c3ccc(OC)cc3)c2C1	-23%[172 µM]	-29%[138 µM]	2%[70.6 µM]	i	10%[49.3 µM]	8%[49.3 µM]	-5%[49.3 µM]
CCOC(=O)[C@H]1C[C@]2(CCCCN(CCOC)C2=O)N(C(=O)CC(C)C)[C@H]1c1ccco1	?	-25%	·	·	·	·	·
O=S(=O)(Cc1ccccc1)NC[C@H]1Cn2cc(-c3ccccc3)nc2CO1	?	-18%[138 µM]	5%[70.6 µM]	?	·	·	·
O=C(c1cc2ccc3cccnc3c2[nH]1)N1CCCCC1	·	·	·	·	11µM*	?	1.6µM*
COC(=O)[C@H](Cc1ccc(OC)cc1)NC(=O)[C@@H]1CN(C(=O)NC(C)C)CCN1S(C)(=O)=O	3%	-7%	-2%	i	·	·	·
CC(C)c1noc(-c2cn(C3CCN(C(=O)c4ccccc4)CC3)nn2)n1	-14%	-8%	0%	i	·	·	·
CN1CCCCCCN(C(=O)Nc2ccc3c(c2)OCCO3)CCC1=O	-1%	-11%	-29%	4.5µM*	29%	?	9.9µM*
Cn1nccc1C(=O)N1CCCCCCNC(=O)[C@@H]2CCC[C@@H]21	i	-4%	4%	i	·	·	·
O=C1NCCCCCCN(Cc2ccncc2)[C@@H]2CN(S(=O)(=O)c3cccc(F)c3)CC[C@@H]12	-14%	-7%	4%	i	·	·	·
Cn1ncc2c(C(=O)Nc3ccccc3Cl)cc(-c3ccccc3F)nc21	-14%	-30%	·	·	·	·	·
CC(=O)c1ccc(NC(=O)CCc2c(C)nc3cc(-c4ccc(Cl)cc4)nn3c2C)cc1	·	·	·	·	19%	?	?
CN1CCN(C(=O)CCC[C@@H]2[C@H]3CCCN4CCC[C@@H](CN2Cc2ccccc2)[C@@H]34)CC1	-29%	-31%	-1%	i	·	·	·
CC(Cc1cnccn1)Nc1ccc(-c2nc(-c3cccc(Cl)c3)no2)cn1 (stereo not drawn)	?	?	?	3.5µM*	14%	16%	?
SMILES	HEK293 tox	NIH3T3 tox	hNpr1 antagonist	FLuc inh-1	FLuc SDR -ATP	FLuc SDR ATP	FLuc inh-2
COc1cccc(F)c1-c1ncc2c(n1)OCCN(CC1CC1)C2=O	4%[172 µM]	?	2%[70.6 µM]	i	·	·	·
CC1(CCC(=O)N2CCC(Oc3ccccc3F)(C(=O)O)CC2)CC1	-7%	i	18%	i	·	·	·
CCCCn1c(=O)c(C(=O)NCC(F)F)nc2cccnc21	-7%[172 µM]	-27%[138 µM]	·	·	·	·	·
O=C(O)c1ccccc1-c1nc2ccccc2s1	·	·	·	·	23%	14%	-15%
CCOP(=O)(Cc1ccc(-c2nc3ccccc3s2)cc1)OCC	·	·	·	·	17%	15%	?
CNC(=O)c1cccc(-c2cnc(Nc3ccc(Cl)cn3)c3c2CCO3)c1	?	?	?	3.2µM*	18%[49.3 µM]	17%[49.3 µM]	?
O=C(CC1C(=O)NCCN1Cc1cccc(Oc2ccccc2)c1)NC1CCOCC1 (stereo not drawn)	-46%	?	-8%	i	·	·	·
O=C(Nc1ccccc1F)c1ccc(-c2ccccc2)s1	·	·	·	·	21%	?	?
C=CCOC(=O)C1=C(C)N=C2SC=C(CC(=O)NCc3ccc(F)cc3)N2C1c1ccccc1C (stereo not drawn)	?	?	-30%	i	·	·	·
O=C1CC(c2ccccc2)N(C(=O)C2CC2)CCCN(C(=O)CCc2ccccc2)CCN1 (stereo not drawn)	-10%	-8%	0%	i	·	·	·
CC1Oc2ccc(NC(=O)c3cccs3)cc2CN(CCc2ccc(F)cc2)C1=O (stereo not drawn)	?	-29%	-10%	i	·	·	·
O=C(Nc1ccc2c(N3CCCC3)ncnc2c1)c1ccc(Cl)cc1	-26%	?	-8%	i	·	·	·
O=C(COc1ccccc1[N+](=O)[O-])Nc1ccc(-c2nc3ccccc3s2)cc1	·	·	·	·	15%	10%	-6%
CN1CCCCC(CC(=O)NCc2cccc(Cl)c2)C1=O (stereo not drawn)	2%	2%	-4%	i	·	·	·
CCN(CC)S(=O)(=O)c1ccc2nc(NC(=O)c3cccnc3)sc2c1	·	·	·	·	16%	11%	?
COc1cccc(CN2CCc3c(cc(C(=O)N4CCOCC4)n3C)C2)c1	-9%	-8%	0%	i	·	·	·
Cn1cnc2ccc(-c3ccsc3)nc2c1=O	-25%[230 µM]	?	6%[70.6 µM]	?	·	·	·
Cc1ccc(NC(=O)CCc2ccnc(N3CCCC3)c2)c(C)c1	-38%	?	-7%	i	·	·	·
